POLB inh: inhibitors of human DNA polymerase beta. P06746. Pol beta primer extension/strand displacement, fluorescence kinetic. Potency, µM (series often up to 114 µM), most hits filed as inhibitors. 340,000 tested, 1.3% active. AID 485314
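Homogeneous kinetic assay of primer extension and strand displacement by 10 nM Pol beta, preincubated 15 min at room temperature with compound before 50 nM substrate (final) was added. Read at 0 and 10 min; four-parameter Hill fit.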
TDP1 inh: TDP1 (human) enzyme inhibition. recombinant TDP1, AlphaScreen DNA substrate cleavage. Q9NUW8. Potency, µM (doses to about 130 µM), usual class: inhibitors. 350,000 tested, 0.28% active; note: nearly all actives have a fitted effect of over 40% in size
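Recombinant E. coli-expressed Tdp1 (1 nM) preincubated with compound 15 min at RT, then 5'-biotin/3'-phosphotyrosine-FITC DNA substrate (15 nM) added for 5 min. AlphaScreen beads (10 ug/ml) added, 10 min RT; tyrosine-FITC cleavage read as signal loss.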
Pol iota inh: inhibitors of human DNA polymerase iota | Q9UNA4 | Pol iota fluorescent replication assay, 10 min | Potency, µM (titrated, usually from 115 µM), actives largely listed as inhibitors | 390,000 tested, 1% active | AID 588590
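Fluorescent replication assay read twice, at 0 min and 10 min after adding 50 nM (final) substrate. Enzyme (10 nM) and compounds were first incubated 15 min at room temperature; enzyme-free buffer wells were negative controls.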
Pol kappa inh: blocks human DNA polymerase kappa activity | purified Pol kappa, fluorescent DNA synthesis assay, 10 min | Potency, µM (series often up to 107 µM), most hits filed as inhibitors | 400,000 tested, 0.53% active
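Fluorescent qHTS in 1536-well format: enzyme (10 nM) and compound sat 15 min at room temperature before 50 nM substrate (final) was added. Signal taken at 0 and 10 min; no-enzyme buffer wells were negative controls.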
POLH inh: inhibitors of human DNA polymerase eta | 390,000 tested, 1.2% active | Potency, µM (titrated, usually from 114 µM), hits mostly inhibitors | recombinant Pol eta, fluorescent DNA replication assay | Q9Y253
Target sequence (Q9Y253 whole entry, looked up): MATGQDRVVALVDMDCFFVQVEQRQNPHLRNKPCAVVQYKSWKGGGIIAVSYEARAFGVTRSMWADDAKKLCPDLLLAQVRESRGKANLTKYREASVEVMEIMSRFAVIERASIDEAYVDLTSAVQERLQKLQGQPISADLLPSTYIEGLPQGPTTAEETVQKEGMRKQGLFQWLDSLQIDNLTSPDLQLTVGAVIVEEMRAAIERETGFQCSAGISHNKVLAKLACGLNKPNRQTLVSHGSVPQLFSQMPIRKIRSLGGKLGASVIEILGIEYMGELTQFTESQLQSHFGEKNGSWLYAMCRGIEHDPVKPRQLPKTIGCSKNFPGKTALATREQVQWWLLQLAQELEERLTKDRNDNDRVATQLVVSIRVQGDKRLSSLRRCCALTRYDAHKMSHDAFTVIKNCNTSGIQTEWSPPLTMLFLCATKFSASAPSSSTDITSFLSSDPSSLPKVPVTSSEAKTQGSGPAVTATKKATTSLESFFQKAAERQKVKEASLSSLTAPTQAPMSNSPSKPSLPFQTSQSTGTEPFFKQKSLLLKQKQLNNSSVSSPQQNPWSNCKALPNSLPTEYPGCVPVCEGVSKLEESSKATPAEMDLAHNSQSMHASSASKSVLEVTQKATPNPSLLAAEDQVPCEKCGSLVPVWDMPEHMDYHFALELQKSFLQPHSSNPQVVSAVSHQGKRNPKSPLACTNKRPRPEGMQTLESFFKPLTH
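Pol eta at 10 nM preincubated with compounds 15 min at room temperature; reaction started with fluorescent substrate (50 nM final) and read kinetically at 0 and 10 min.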
FEN1 inhibitor: inhibitors of human flap endonuclease 1; Recombinant FEN1 flap cleavage, fluorescence, 15 min; Potency, µM (series often up to 114 µM), most hits filed as inhibitors; 390,000 tested, 0.35% active; note: nearly all actives have a fitted effect of over 65% in size
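In this screen, 50 nM flap DNA substrate was added to 10 nM FEN1 pretreated with compound for 15 min at room temperature; cleavage was followed with reads at 0 and 15 min, and Hill fitting gave concentration–response parameters.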
Of the large screens only hits and unclear results are named; the others gave an inactive call. An excerpt weighted towards active compounds, which were near 2.4% of everything screened. Calls come from the whole dose curve; as a rule, active = well fitted curve in the direction sought with a large enough effect; inconclusive = small, poorly fitted or top-dose-only effect, or another doubt; inactive = no such curve, though single readings can be large; an effect the other way counts as inactive or inconclusive.

Cc1ccc(Cl)cc1NS(=O)(=O)c1cc2c(cc1Cl)CCC(=O)N2	none (no result: POLB inh, Pol iota inh, Pol kappa inh, POLH inh, FEN1 inhibitor)
COc1ccc(C2C(C(=O)Nc3cccnc3)=C(C)Nc3nc(-c4ccc(OC)c(OC)c4)nn32)cc1 (stereo unspecified)	POLB inh inconclusive (no result: TDP1 inh)
O=C(N/N=C/C=C/c1ccc([N+](=O)[O-])cc1)c1cccs1	POLB inh 7.1µM, Pol iota inh inconclusive, POLH inh inconclusive (no result: TDP1 inh)
CC(C)(C)C(=O)c1sc2nc(-c3cccs3)cc(C(F)(F)F)c2c1N	none
O=C(C[n+]1cccc(Cl)c1)c1ccc(O)c(O)c1	Pol iota inh inconclusive, Pol kappa inh 2.2µM (no result: POLB inh, TDP1 inh, POLH inh)
Nc1nc2c(s1)CCc1ccccc1-2	none (no result: TDP1 inh)
O=C1CC(=O)N(CCNc2ncc(C(F)(F)F)cc2Cl)C(=O)N1	POLB inh 56µM, Pol iota inh 25µM, Pol kappa inh inconclusive
O=C(O)c1cc(NCc2cc(O)ccc2O)ccc1O	TDP1 inh inconclusive, Pol iota inh 18µM, Pol kappa inh 50µM, FEN1 inhibitor 8.9µM (no result: POLB inh, POLH inh)
O=C(CSC1=Nc2ccccc2N=C(c2ccc(F)cc2)C1)NCc1ccccc1Cl	none
CC(C)CNC(=O)C1Nc2ccccc2C2C=CCC12 (stereo unspecified)	Pol iota inh inconclusive (no result: POLB inh, TDP1 inh)
CC(=O)c1ccc(NC(=O)c2ccc(CN3C(=O)CCn4nc(C)cc43)cc2)cc1	none
CCc1ccc(N=C2NC(=O)/C(=C/c3cc(OC)c(OC)c(OC)c3)S2)cc1	none (no result: TDP1 inh)
COc1ccc(OC)c2sc(NC(=O)c3cccc(N4C(=O)CCC4=O)c3)nc12	POLB inh inconclusive, Pol iota inh 28.2µM, POLH inh inconclusive, FEN1 inhibitor inconclusive
O=C(Cn1nc(-c2ccc(Cl)cc2)c2ccccc2c1=O)Nc1cccc(C(F)(F)F)c1	Pol iota inh inconclusive, FEN1 inhibitor inconclusive (no result: TDP1 inh)
O=C(O)c1cc2cc(S(=O)(=O)O)ccc2cc1O	none (no result: POLB inh, TDP1 inh)
COc1ccc(/C=N/N=C2/NC(=O)C(CC(=O)O)S2)cc1OCc1ccc(Cl)cc1Cl (stereo unspecified)	TDP1 inh 71µM, POLH inh inconclusive
Cc1nc2ccccc2c(=O)n1/N=C/c1ccccc1O	none
Cc1ccc(C)c2c(/C=C/c3ccc(N(C)C)cc3)ccnc12	Pol iota inh inconclusive (no result: POLB inh, TDP1 inh, POLH inh)
Cc1ccc(C2=NN(C(=O)CCC(=O)O)C(c3cn(-c4ccccc4)nc3-c3ccc(C)cc3)C2)cc1 (stereo unspecified)	POLB inh 22µM, TDP1 inh inconclusive, POLH inh inconclusive
Cc1c(C(=O)O)cccc1-c1ccc(/C=C2\SC(=O)NC2=O)o1	Pol iota inh inconclusive, Pol kappa inh inconclusive, POLH inh 22µM, FEN1 inhibitor inconclusive
CCn1c(SCc2ccccc2F)nc(=O)c2c(C(=O)OC)cc(C3CC3)nc21	none
Cc1ccc(CCNC(=O)c2ccc(Cn3c(=O)c4cccn4c4cccnc43)cc2)cc1	POLB inh inconclusive, Pol iota inh 79.4µM, POLH inh inconclusive
COc1cccc(C2c3c(ncn(-c4ccc(F)cc4)c3=N)Oc3ccc4ccccc4c32)c1 (stereo unspecified)	none (no result: POLB inh, Pol iota inh, Pol kappa inh, POLH inh, FEN1 inhibitor)
O=C(N/N=C/C=C/c1ccco1)c1ccccc1Cl	Pol iota inh inconclusive, Pol kappa inh 79µM
COc1cccc(C2c3c(ncn(-c4ccc(-c5ccccc5)cc4)c3=N)Oc3ccc4ccccc4c32)c1 (stereo unspecified)	none (no result: POLB inh, Pol iota inh, Pol kappa inh, POLH inh, FEN1 inhibitor)
Cc1cc(C(=O)N/N=C/c2ccc(-c3ccccc3Cl)o2)n[nH]1	POLB inh 10µM, Pol kappa inh inconclusive, POLH inh inconclusive
Nc1c(C(=O)Nc2nccs2)sc2nc(-c3cccs3)cc(C(F)(F)F)c12	POLB inh 45µM, POLH inh inconclusive
CC(C)(O)c1cc(=O)sc2nc3ccccc3n12	none
Oc1ccc(/C=N/n2c(-c3ccco3)csc2=Nc2cccnc2)c(O)c1	none
O=C(NCCc1nc2ccccc2n1CCOc1ccc2ccccc2c1)C1CCCCC1	none (no result: POLB inh, POLH inh)
COc1cc(/C=C2/SC(=S)N(Cc3ccccc3)C2=O)cc(Cl)c1O	POLB inh 39.8µM, POLH inh inconclusive, FEN1 inhibitor inconclusive (no result: TDP1 inh)
Cn1cnc(S(=O)(=O)N2CCCC(C(=O)Nc3ccc(OC(F)(F)F)cc3)C2)c1 (stereo unspecified)	none
COCCn1c(C)cc(O)c(C(c2ccccc2)N2CCN(c3ccccc3F)CC2)c1=O (stereo unspecified)	none
CCCCn1c(/C=C/c2ccco2)nc2ccccc21	POLB inh 8.91µM, Pol iota inh inconclusive, POLH inh inconclusive
O=C1C(Cl)=C(N2CCCCC2)C(=O)C(Cl)=C1c1cnc(N2CCCCC2)s1	POLB inh 5.6µM, Pol iota inh inconclusive, POLH inh inconclusive
Cc1ccc(-c2nn(-c3ccccc3)cc2C2CC(c3cccs3)=NN2C(=O)CCCC(=O)O)cc1 (stereo unspecified)	POLH inh inconclusive, FEN1 inhibitor 50µM
CC(=O)OCC1=C(C(=O)O)N2C(=O)C(NC(=O)Cc3ccccc3)C2SC1 (stereo unspecified)	Pol iota inh 50µM, Pol kappa inh 45µM (no result: POLB inh, TDP1 inh, POLH inh)
COc1ccc(C(=O)Nc2ccc(-c3nc4ncccc4o3)cc2)cc1	none (no result: TDP1 inh)
Cc1ccc(/C=[N+](\[O-])c2ccc(N(C)C)cc2)c2nsnc12	POLB inh inconclusive, Pol iota inh 50µM, FEN1 inhibitor inconclusive
COc1cc2c(cc1NS(=O)(=O)c1cccc(C#N)c1)n(C)c(=O)n2C	none
O=C1CCCC2=C1C1(CCS(=O)(=O)C1)N=C(Nc1nc3ccccc3o1)N2 (stereo unspecified)	none (no result: POLB inh, Pol iota inh, Pol kappa inh, POLH inh, FEN1 inhibitor)
CCCOc1ccc(-c2c(C(=O)N/N=C(\C)c3cccnc3)nnn2-c2nonc2N)cc1	Pol iota inh 45µM
Cc1ccc(-c2cc(C(=O)N3CCCCC3)c3ccccc3n2)cc1C	POLB inh inconclusive
O=c1c(Cl)c(Cl)cnn1Cc1nnc(-c2ccccc2Br)o1	POLB inh 40µM, Pol iota inh inconclusive, POLH inh 79µM
CC1CCCN(C(=S)SCC(=O)c2cc(Br)cc(Br)c2O)C1 (stereo unspecified)	POLB inh 16µM, Pol iota inh 22µM, Pol kappa inh 25µM, FEN1 inhibitor 50µM
C[n+]1ccc(/C=C/c2ccc(C=S)cc2)c2ccccc21	Pol iota inh 89µM, FEN1 inhibitor 50µM (no result: POLB inh, TDP1 inh, POLH inh)
